In PubChem BioAssay (NCI):
This is part of a sample that, as a whole, favours compounds with a hit. Of some 83,000 tested, about 20% had one in any assay.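 Plates (96-well) were seeded with cells, treated with compound at one concentration, and incubated for 48 hours before percent growth was determined.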 Values without a mark were called inactive. Active and inactive are the calls of the source. How the source made its calls: active means growth percent below 10; inactive means the rest.

Legend:
Experiment in all cases: NCI-60 one-dose screen, 48 h (100 = growth as untreated, 0 = no growth, -100 = all killed)
Conditions in all cases: 10 µM unless noted
DU-145 prostate = system: DU-145 prostate
K-562 leukemia = system: K-562 leukemia
MALME-3M melanoma = system: MALME-3M melanoma
MDA-MB-231 breast = system: MDA-MB-231 breast
RXF 393 renal = system: RXF 393 renal
SF-268 CNS = system: SF-268 CNS
SF-295 CNS = system: SF-295 CNS
SF-539 CNS = system: SF-539 CNS
UACC-257 melanoma = system: UACC-257 melanoma
M14 melanoma = system: M14 melanoma

SMILES	growth (DU-145 prostate)	growth (K-562 leukemia)	growth (MALME-3M melanoma)	growth (MDA-MB-231 breast)	growth (RXF 393 renal)	growth (SF-268 CNS)	growth (SF-295 CNS)	growth (SF-539 CNS)	growth (UACC-257 melanoma)	growth (M14 melanoma)
COc1ccc2c(c1)c(-c1nonc1-c1c[nH]c3ccc(Br)cc13)cn2C	61.2%	11.5%	46.3%	43.4%	67%	48.3%	40.2%	56.6%	64.7%	20.8%
CCCCCCCCNc1cc2c3c(c1)CCCN3CCC2	-2.64% (active)	18.8%	48.5%	6.88% (active)	29.1%	18.3%	14%	8.74% (active)	-11.6% (active)	30.3%
N#Cc1c(Nc2ccc(F)cc2)n[nH]c1-c1cccs1	113%	99.2%	108%	89.5%	112%	98%	97.7%	98.8%	120%	104%
CCOC(=O)Cn1c(=O)c2c3ccccc3n(C)c2n2nnc(-c3ccccc3)c12	91.8%	32.8%	93.5%	79.7%	119%	91%	115%	91.1%	109%	88.1%
CC(/C=C1\SC(=S)N(CC(=O)NC(Cc2c[nH]c3ccccc23)C(=O)O)C1=O)=C\c1ccccc1 (stereo not given)	112%	107%	107%	104%	106%	92.8%	104%	104%	100%	103%
Cc1ncc(C(=O)Nc2ccc(CN3CCN(C)CC3)c(C(F)(F)F)c2)cc1C#Cc1cnc(N)c2cnccc12	13.5%	25.1%	-26.1% (active)	-63.4% (active)	-34.3% (active)	14.6%	23.6%	-76.2% (active)	-16.8% (active)	-78.5% (active)
COc1ccc(/C=C/C(=O)c2cc3c(N)c(C(=O)Nc4ccccc4C)sc3nc2C)cc1	13%	15.3%	51.7%	15.5%	-23.1% (active)	32.3%	14.2%	-38.2% (active)	64.8%	3.29% (active)
CC(C)(C)C(=O)/C=C/c1ccc([N+](=O)[O-])cc1	80.2%	13.3%	103%	81.2%	93.7%	90.1%	93.3%	86.9%	50%	70.9%
CCN(CC)CCNC(=O)c1ccc(-c2nc3ccc4[nH]ncc4c3c3c2CCCC3)cc1	53.5%	30%	79.1%	59.6%	36.4%	58.6%	80.2%	61.2%	96.7%	52.9%
C/C(=C(\c1ccc(OCCN2CCCCCC2)cc1)c1ccc(OC(=O)Cc2ccccc2)cc1)c1ccc(Cl)cc1	62.3%	-35.1% (active)	22.6%	35.1%	21.1%	49%	3.77% (active)	46.9%	5.81% (active)	-53.1% (active)
N#C/C(=C\c1ccc(Br)cc1)c1cc2ccccc2[nH]1	104%	86.4%	99.3%	79.5%	115%	102%	95.6%	93.3%	100%	101%
COc1ccc2cc(Cn3cc[n+](Cc4ccc5ccccc5c4)c3)ccc2c1	52.2%	18.4%	24.3%	29.8%	4.94% (active)	22.6%	67%	48.5%	-15.8% (active)	17.5%
COc1ccc(C2=NN(C(=O)c3cc(OC)c(OC)c(OC)c3)C(c3ccc(N(C)C)cc3)C2)cc1 (stereo not given)	10.7%	44.2%	84%	9.57% (active)	-18.5% (active)	46.6%	1.04% (active)	-37% (active)	62.6%	2.04% (active)
COC(=O)c1ccc2c(c1)c1c(C)c3ccncc3c(C)c1n2C	22.7%	8.47% (active)	5.36% (active)	25.1%	17.5%	26.3%	24.1%	31.9%	1.45% (active)	30.8%
Clc1nccc2c(-c3csc(-c4c[nH]c5ccccc45)n3)c[nH]c12	31.6%	10.3%	79.8%	24.8%	12.4%	73.4%	26.7%	41.9%	-29.2% (active)	-26.6% (active)
CCOC(=O)C1=C(c2ccccc2)N=c2s/c(=C/c3ccc(Br)cc3)c(=O)n2C1c1ccc(O)cc1 (stereo not given)	95.5%	77.6%	94.3%	81.6%	102%	83.8%	95.6%	97.9%	86.9%	87.2%
CCN1C(=O)N(CC)C2C1NN=c1s/c(=C\c3ccccc3Br)c(=O)n12 (stereo not given)	10.5%	13.1%	42%	13.9%	50.7%	43.9%	9.97% (active)	-16% (active)	56%	8.22% (active)
O=C1NC(=O)c2c1c1c3ccccc3[nH]c1c1oc3cc(Br)ccc3c21	90.2%	55%	87%	80.5%	88.1%	76.4%	52.8%	96.9%	96.4%	65.8%
O=C(/C=C/c1cccc(Cl)c1)c1cccc(OCCCCOc2cccc(C(=O)/C=C/c3cccc(Cl)c3)c2)c1	97.4%	91.4%	96.8%	97.1%	89.9%	96.6%	103%	96.6%	89.7%	85.5%
COc1ccc(C2C(C#N)=C(N)Oc3c2sc2c(Br)cccc32)cc1 (stereo not given)	21.4%	9.39% (active)	37%	40.5%	4.42% (active)	38.7%	15.7%	-12.4% (active)	65.5%	6.9% (active)
O=C(Nc1ccccc1O)c1ccccc1Nc1ccnc(C(F)(F)F)c1	104%	86.2%	112%	82.5%	108%	113%	107%	89.1%	106%	98.6%
N=C(N)c1ccc(-c2ccc(-c3ccc(Cl)cc3Cl)s2)cc1F	-82.4% (active)	-22.6% (active)	-2.93% (active)	-79.5% (active)	50.1%	1.95% (active)	-79.5% (active)	-95.4% (active)	18.6%	-15.1% (active)
Cn1cc(-c2nonc2-c2c[nH]c3ccc(F)cc23)c2cc(Br)ccc21	50.2%	7.64% (active)	61%	34.9%	74.2%	49.9%	36.5%	67.8%	63.3%	36.5%
CCOC(=O)c1c(-c2ccccc2)n2c(=O)cc(C)c3c(O)c(O)cc1c32	76.9%	53.4%	64.7%	76.3%	76.3%	52.2%	59.9%	75.7%	69.7%	66.2%
COc1cc2oc(-c3cccc(NC(=O)c4ccc5c(c4)OCO5)c3)cc(=O)c2c(OC)c1OC	52.9%	17.4%	76.4%	64.3%	46.5%	48.1%	53.9%	57%	77.3%	49.3%
O=C(O)c1cn(C2CC2)c2cc(N3CCN(C(=O)N/N=C/c4ccccc4)CC3)c(F)cc2c1=O	104%	89.1%	92.9%	120%	104%	96.8%	106%	110%	89.3%	108%
Cc1c2cc[nH]c(=O)c2c(C)c2c1[nH]c1ccc(OC(=O)c3ccccc3)cc12	34%	36.2%	20%	34%	37.4%	40%	31.6%	17.1%	11.2%	33.7%
